Laboratory results published in PubChem BioAssay (NCATS).
Inconclusive results are not listed. Active and inactive are the calls of the source. The call rests on the fitted dose curve; in most records, active means well fitted inhibition curve with a large enough effect; inconclusive means small, poorly fitted or top-dose-only effect; inactive means flat fitted curve, though single readings scatter.

Key:
Assay in all cases: qHTS profiling for inhibitors of Plasmodium falciparum proliferation (AID 504749); further: nearly all actives have a fitted effect of over 60% in size
Details in all cases: P. falciparum in erythrocytes, SYBR Green DNA, 72 h; series mostly up to 28.7 µM
C2A = test system: C2A
Procedure, shortened: (§1)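 In a 72 h erythrocytic culture (37 C, humidified, 5% CO2) at 2.5% hematocrit and 0.3% starting parasitemia, compounds were tested; SYBR Green I in detergent lysis buffer stained parasite DNA overnight.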

CP185 = test system: CP185
Procedure, shortened: as §1

CP194 = test system: CP194
Procedure, shortened: as §1

CP201 = test system: CP201
Procedure, shortened: as §1

CP203 = test system: CP203
Procedure, shortened: as §1

CP211 = test system: CP211
Procedure, shortened: as §1

CP215 = test system: CP215
Procedure, shortened: as §1

CP217 = test system: CP217
Procedure, shortened: as §1

CP237 = test system: CP237
Procedure, shortened: as §1

CP238 = test system: CP238
Procedure, shortened: as §1

CP252 = test system: CP252
Procedure, shortened: as §1

CP260 = test system: CP260
Procedure, shortened: as §1

CP262 = test system: CP262
Procedure, shortened: as §1

CP266 = test system: CP266
Procedure, shortened: as §1

CP286 = test system: CP286
Procedure, shortened: as §1

CP291 = test system: CP291
Procedure, shortened: as §1

CP305 = test system: CP305
Procedure, shortened: as §1

CP315 = test system: CP315
Procedure, shortened: as §1

CP325 = test system: CP325
Procedure, shortened: as §1

DIV30 = test system: DIV30
Procedure, shortened: as §1

ECU = test system: ECU
Procedure, shortened: as §1

FAB9 = test system: FAB9
Procedure, shortened: as §1

HB3 = test system: HB3
Procedure, shortened: as §1

JCK = test system: JCK
Procedure, shortened: as §1

N140 = test system: N140
Procedure, shortened: as §1

PAD = test system: PAD
Procedure, shortened: as §1

PC15 = test system: PC15
Procedure, shortened: as §1

PC26 = test system: PC26
Procedure, shortened: as §1

SC27B = test system: SC27B
Procedure, shortened: as §1

TAB113 = test system: TAB113
Procedure, shortened: as §1

TAB165 = test system: TAB165
Procedure, shortened: as §1

Measured: Potency
Potency means the concentration at half of the fitted maximal effect.

COc1cc2c(cc1OC)C(c1ccccc1)CN(C)CC2 (stereo unspecified)
active: CP237 6.31 µM
inactive: all other assays above
